# From PubChem BioAssay
# Activity calls are given as the source filed them.
# Legend:
# [1] = E. coli DRC41 culture turbidity changes, primary screen, E. coli filamentation inducer project, strain DRC41, OD650, 48 h (AID 1152);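 also: E. coli MC1000 strain DRC41 lacking acrAB efflux pump and sulA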; conditions: E. coli DRC41 (acrAB sulA), higher = more signal, called active from +8 up or from −8 down
# [2] = small-molecule binders of probe aLefty1, primary screen, biochemical, small-molecule microarray, 635/667 nm fluorescence (AID 1153); conditions: higher = more signal;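 also: score merges spot fluorescence with signal-to-noise ratio from the scanned slide images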
# [3] = PSAC antagonists in infected red cells, primary screen, cell-based, P. falciparum Indochina, OD700, 1 h (AID 1154); conditions: P. falciparum Indochina infected RBC osmotic lysis, higher = more signal, called active from +8 up or from −8 down
# [4] = PSAC antagonists in infected red cells, primary screen, cell-based, P. falciparum Indochina, OD700, 2 h (AID 1155);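 also: lysis reports solute entry through the parasite surface anion channel PSAC; channel blockers reduce lysis of infected cells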; conditions: P. falciparum Indochina infected erythrocytes, osmotic lysis OD700; higher = more signal, called active from +8 up or from −8 down
# [5] = osmotic lysis modulators in infected erythrocytes, primary screen, PSAC antagonist project, cell-based, P. falciparum Indochina, OD700, 3 h (AID 1156); conditions: higher = more signal, called active from +8 up or from −8 down
# [6] = PSAC antagonists in infected red cells, primary screen, cell-based, P. falciparum Indochina, OD700, 18 h (AID 1157); conditions: P. falciparum Indochina infected erythrocytes, osmotic lysis OD700, 18 h; higher = more signal, called active from +8 up or from −8 down
# [7] = modulators of S6 phosphorylation in cells, primary screen, cell-based, A549, cytoblot, luminescence, serum-stimulated (AID 1158); conditions: A549 phospho-S6 cytoblot, 5 h, higher = more signal;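 also: serum-stimulated A549 lung adenocarcinoma cells; signal is phosphorylated S6 detected by cytoblot immunostaining with HRP secondary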
# [8] = target: NADPH oxidase 2 (Homo sapiens) (UniProt P04839); experiment: NOX2-dependent H2O2 signal modulators, primary screen, NOX inhibitor project, cell-based, HEK293-NOX2, PMA-stimulated, Amplex Red fluorescence (AID 1159); conditions: 45 min, higher = more signal, called active from +8 up or from −8 down; also: test concentration not given here
# [9] = target: NADPH oxidase 4 (Homo sapiens) (UniProt Q9NPH5); experiment: NOX4-dependent H2O2 signal modulators, primary screen, NOX inhibitor project, cell-based, HEK293-NOX4, tetracycline-induced, Amplex Red fluorescence (AID 1160); conditions: 45 min, higher = more signal, called active from +8 up or from −8 down
# [10] = target: NADPH oxidase 5 (Homo sapiens) (UniProt Q96PH1); experiment: NOX5-dependent H2O2 signal modulators, primary screen, NOX inhibitor project, cell-based, HEK293-NOX5, Amplex Red fluorescence (AID 1161); conditions: HEK293-NOX5, ionomycin, 45 min, higher = more signal
# NADPH oxidase 5 (Homo sapiens), sequence (Q96PH1 whole entry, looked up): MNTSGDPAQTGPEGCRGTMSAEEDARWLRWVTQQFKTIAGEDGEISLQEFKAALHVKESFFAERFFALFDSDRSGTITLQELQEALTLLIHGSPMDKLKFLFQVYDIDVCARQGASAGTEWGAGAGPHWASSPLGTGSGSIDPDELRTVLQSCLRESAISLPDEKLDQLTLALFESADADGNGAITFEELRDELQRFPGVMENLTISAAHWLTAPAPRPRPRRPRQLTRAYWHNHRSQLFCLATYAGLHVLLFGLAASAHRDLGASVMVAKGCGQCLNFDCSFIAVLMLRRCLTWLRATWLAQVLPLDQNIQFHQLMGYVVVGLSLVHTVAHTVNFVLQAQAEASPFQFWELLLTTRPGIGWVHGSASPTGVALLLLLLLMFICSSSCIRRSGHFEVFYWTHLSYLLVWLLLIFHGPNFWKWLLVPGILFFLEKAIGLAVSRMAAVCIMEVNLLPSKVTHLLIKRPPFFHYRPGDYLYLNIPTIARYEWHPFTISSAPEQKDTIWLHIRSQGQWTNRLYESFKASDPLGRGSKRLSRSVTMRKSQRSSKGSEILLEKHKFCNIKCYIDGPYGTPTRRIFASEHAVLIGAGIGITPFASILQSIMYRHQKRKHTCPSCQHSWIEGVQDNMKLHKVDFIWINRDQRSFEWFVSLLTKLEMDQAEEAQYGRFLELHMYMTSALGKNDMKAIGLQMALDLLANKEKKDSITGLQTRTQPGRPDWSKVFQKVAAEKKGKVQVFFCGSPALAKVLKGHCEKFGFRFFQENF
# NADPH oxidase 2 (Homo sapiens), sequence (P04839 whole entry, looked up): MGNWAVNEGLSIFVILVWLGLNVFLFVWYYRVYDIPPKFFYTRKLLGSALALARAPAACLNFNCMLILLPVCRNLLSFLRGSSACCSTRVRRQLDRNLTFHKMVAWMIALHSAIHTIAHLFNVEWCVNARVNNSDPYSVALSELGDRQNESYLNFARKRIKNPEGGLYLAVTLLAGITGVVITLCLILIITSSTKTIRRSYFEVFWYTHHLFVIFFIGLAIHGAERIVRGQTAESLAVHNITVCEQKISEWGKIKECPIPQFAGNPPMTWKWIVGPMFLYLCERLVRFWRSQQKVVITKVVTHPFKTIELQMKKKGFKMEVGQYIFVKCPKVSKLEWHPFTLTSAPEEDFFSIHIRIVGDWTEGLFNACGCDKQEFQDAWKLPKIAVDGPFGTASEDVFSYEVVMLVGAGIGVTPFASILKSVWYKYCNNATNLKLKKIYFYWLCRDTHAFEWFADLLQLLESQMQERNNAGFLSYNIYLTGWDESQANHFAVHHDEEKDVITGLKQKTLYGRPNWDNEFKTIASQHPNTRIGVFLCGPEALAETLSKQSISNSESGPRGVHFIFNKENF
# NADPH oxidase 4 (Homo sapiens), sequence (Q9NPH5 whole entry, looked up): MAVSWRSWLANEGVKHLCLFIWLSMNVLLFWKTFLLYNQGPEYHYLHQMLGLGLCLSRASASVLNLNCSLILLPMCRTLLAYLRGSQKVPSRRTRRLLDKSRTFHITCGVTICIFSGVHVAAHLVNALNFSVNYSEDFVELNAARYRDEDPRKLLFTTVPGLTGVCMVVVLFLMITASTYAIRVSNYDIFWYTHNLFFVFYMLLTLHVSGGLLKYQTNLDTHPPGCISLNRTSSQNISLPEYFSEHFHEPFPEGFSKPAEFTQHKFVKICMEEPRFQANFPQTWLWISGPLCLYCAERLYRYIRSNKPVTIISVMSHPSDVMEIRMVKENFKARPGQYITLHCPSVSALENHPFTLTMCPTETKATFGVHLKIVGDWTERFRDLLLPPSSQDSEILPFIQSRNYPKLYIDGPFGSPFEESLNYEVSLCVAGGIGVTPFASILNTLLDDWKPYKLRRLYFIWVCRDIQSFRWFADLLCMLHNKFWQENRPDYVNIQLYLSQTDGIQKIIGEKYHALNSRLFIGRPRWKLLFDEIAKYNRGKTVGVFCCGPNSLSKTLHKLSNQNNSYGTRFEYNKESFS
SMILES,z-score [1],composite z-score [2],z-score [3],z-score [4],z-score [5],z-score [6],z-score [7],z-score [8],z-score [9],z-score [10]
CCCCCCCCCC(O)C1C=CC2C(=O)N(c3ccccc3)C(=O)C2N1Nc1cc(OC)c(OC)c(OC)c1 (stereo not given),-3.95 (inactive),0.448,7.78 (inactive),1.84 (inactive),-0.372 (inactive),-0.449 (inactive),1.05,-2.86 (inactive),-4.13 (inactive),-2.67
O=C1O[C@H](c2ccccc2)[C@H](c2ccccc2)N2[C@H]1[C@@H](C(=O)O)[C@]1(C(=O)Nc3ccc(C#CCCO)cc31)[C@H]2c1ccccc1OCCO,-0.443 (inactive),0.0026,0.396 (inactive),-0.353 (inactive),-1.27 (inactive),0.173 (inactive),-0.0545,1.93 (inactive),0.226 (inactive),0.636
CC(C)[Si](C#C[Si](C(C)C)(C(C)C)C(C)C)(O[C@H](c1ccccc1)c1cn(Cc2ccccc2)nn1)C(C)C,1.25 (inactive),0.0997,0.62 (inactive),0.267 (inactive),-0.351 (inactive),0.136 (inactive),-0.25,-0.734 (inactive),-1.17 (inactive),-0.932
COCC(=C=CC[C@H](O)c1ccccc1OCCO)C[C@H](O)c1ccccn1,0.769 (inactive),-0.224,3.61 (inactive),1.12 (inactive),1.74 (inactive),0.382 (inactive),0.658,0.251 (inactive),-0.831 (inactive),-0.926
COc1cc(NN2C(C(O)c3cc(OC)c(OC)c(OC)c3)C=CC3C(=O)N(C)C(=O)C32)cc(OC)c1OC (stereo not given),-1.12 (inactive),0.179,0.367 (inactive),0.0378 (inactive),0.508 (inactive),0.853 (inactive),-0.402,-1.81 (inactive),-2.26 (inactive),-2.51
C#CCN(Cc1ccccc1Br)[C@H](/C=C/c1ccccc1)[C@@H](O)Cc1ccccc1,1.47 (inactive),0.0999,1.22 (inactive),0.535 (inactive),-0.553 (inactive),0.132 (inactive),-0.135,-0.193 (inactive),0.109 (inactive),-0.639
CC1=C2[C@@H](CCc3ccccc3)OB(O)C[C@@H]2[C@@H]2C(=O)N(Cc3ccccc3)C(=O)[C@@H]2C1,-0.42 (inactive),-0.301,11.8 (active),1.28 (inactive),-0.633 (inactive),0.55 (inactive),0.433,-0.0748 (inactive),0.167 (inactive),0.587
COc1ccc([Si](C)(C)[C@@H]2[C@@H](CCO)O[C@]3(C(=O)N(Cc4ccccc4)c4ccc(N5CCOC5=O)cc43)[C@H]2C)cc1,0.519 (inactive),0.042,3.02 (inactive),-0.0856 (inactive),0.796 (inactive),-1.09 (inactive),2.12,-0.245 (inactive),0.699 (inactive),-1.07
[N-]=[N+]=Nc1ccccc1C[C@@]1(C(=O)N2CCOCC2)N=C(c2ccc(OCCCO)cc2)O[C@@H]1c1ccccc1,0.345 (inactive),-0.88,28.5 (active),23.8 (active),3.6 (inactive),2.07 (inactive),-0.0419,0.437 (inactive),0.265 (inactive),-1.66
CCCCN1CC=CC23O[C@@H]4/C=C\CCC(C)OC(=O)C4[C@H]2C(=O)N(CCCO)[C@@H]3C1=O (stereo not given in full),0.323 (inactive),0.0494,0.591 (inactive),-0.0611 (inactive),-0.23 (inactive),0.408 (inactive),-0.118,1.1 (inactive),-1.84 (inactive),0.861
CC1CC/C=C\[C@H]2OC34C=CCN(Cc5ccccc5)C(=O)[C@H]3N(C(CO)C(C)C)C(=O)[C@@H]4C2C(=O)O1 (stereo not given in full),0.084 (inactive),-0.149,1.42 (inactive),0.667 (inactive),0.97 (inactive),0.304 (inactive),-0.529,1.84 (inactive),0.983 (inactive),2.21
CCCCC(=C=CC[C@H](O)c1ccc(OCCO)cc1)CCO,-0.495 (inactive),-0.0967,12.9 (active),1.77 (inactive),1.06 (inactive),0.627 (inactive),-0.517,-0.649 (inactive),-0.798 (inactive),-2.06
COc1cc2c(cc1O)C(c1ccc(CN3CCCC3)cc1)N(Cc1cc3c(cc1Br)OCO3)CC2 (stereo not given),-2.4 (inactive),-0.138,3.92 (inactive),0.984 (inactive),0.782 (inactive),0.526 (inactive),0.0637,-3.51 (inactive),-2.64 (inactive),-3.57
CCCN1C(=O)[C@@]2(Cc3ccccc31)N=C(c1ccc(OCCCO)cc1)O[C@H]2c1ccccc1,-0.621 (inactive),0.396,18.6 (active),3.99 (inactive),2.49 (inactive),0.986 (inactive),-0.408,-0.135 (inactive),-0.123 (inactive),-1.61
COC(=O)C/C=C/C[C@]1(O)C(=O)N(C)c2ccccc21,2.8 (inactive),-0.147,-0.526 (inactive),-0.562 (inactive),-0.679 (inactive),-1.87 (inactive),1.26,-0.563 (inactive),0.4 (inactive),0.882
CC[C@@H]1C=C(C(=O)O)[C@H](c2ccccc2)N1S(=O)(=O)c1ccc(C)cc1,-1.24 (inactive),-0.0984,1 (inactive),0.72 (inactive),-0.393 (inactive),0.512 (inactive),-0.265,0.848 (inactive),-0.114 (inactive),-0.978
O=C1OCCC/C=C\[C@H]2OC34C=CCN(c5ccc6ccccc6c5)C(=O)[C@H]3N(CCO)C(=O)[C@@H]4C12 (stereo not given in full),-0.067 (inactive),0.0313,2.17 (inactive),0.476 (inactive),0.217 (inactive),0.532 (inactive),0.235,0.356 (inactive),-0.419 (inactive),1.81
C=C[C@H]1C(C(=O)OCC)=CC[C@@H](c2ccccc2)N1S(=O)(=O)c1ccc(C)cc1,-1.11 (inactive),0.457,7.17 (inactive),1.56 (inactive),0.43 (inactive),0.509 (inactive),-0.518,0.09 (inactive),-0.613 (inactive),0.14
COC(=O)C(CC#Cc1ccc2c(c1)[C@]1(C(=O)N2)[C@H](c2ccc(O)cc2)N2[C@H](c3ccccc3)[C@H](c3ccccc3)OC(=O)[C@H]2[C@@H]1C(=O)NC[C@H](O)c1ccccc1)C(=O)OC,-0.994 (inactive),-0.0518,1.13 (inactive),0.353 (inactive),-0.876 (inactive),-0.154 (inactive),-0.256,1.39 (inactive),0.318 (inactive),1.47
Cc1ccc(S[C@]2(C(=O)O)CC(=O)N(C3CCCCC3)[C@@H]2c2ccc(CO)cc2I)cc1,0.263 (inactive),0.32,9.32 (active),0.692 (inactive),0.796 (inactive),0.99 (inactive),0.0559,3.66 (inactive),-2.04 (inactive),-1.86
COc1ccccc1CN1C(=O)c2ccccc2[C@](Cc2ccccc2I)(C(=O)O)[C@@H]1c1ccc(CO)cc1,1.03 (inactive),0.0366,5.55 (inactive),1.09 (inactive),-0.0546 (inactive),0.426 (inactive),-0.523,1.03 (inactive),0.616 (inactive),0.646
C=C(COC)/C(=C/C[C@H](OC(=O)c1ccncc1)c1ccc(CO)o1)c1cnc2ccccc2c1,-0.504 (inactive),0.213,6.19 (inactive),0.807 (inactive),1.35 (inactive),0.307 (inactive),-0.959,1.13 (inactive),-0.163 (inactive),-0.377
O=C(O)[C@@H]1C[C@@H]2C(=O)N3CCC[C@H]3C(=O)N2[C@@H]1c1ccc(O)cc1,2.3 (inactive),0.266,3.69 (inactive),-0.325 (inactive),-3.21 (inactive),-1.54 (inactive),0.722,-8.21 (active),-4.92 (inactive),-5.18
CC(C)C(CO)N1C(=O)[C@@H]2C3C(=O)OCCC/C=C\[C@H]3OC23C=CCN(c2ccc4ccccc4c2)C(=O)[C@@H]13 (stereo not given in full),-0.546 (inactive),0.0533,1.03 (inactive),0.36 (inactive),0.204 (inactive),0.478 (inactive),-0.428,1.77 (inactive),0.767 (inactive),1.69
C=C[C@@H](CO)N(Cc1ccc(OC)cc1)S(=O)(=O)c1ccc(Br)cc1,1.77 (inactive),-0.639,2.48 (inactive),-0.457 (inactive),-1.21 (inactive),-1.1 (inactive),1.66,-1.84 (inactive),0.114 (inactive),-1.26
CC(=O)NCCCC[C@@H]1NC(=O)[C@@H]2C[C@H](C(=O)NCCCCCN)[C@H](c3cccc(OCCO)c3)N2C1=O,2.26 (inactive),-0.22,2.03 (inactive),-0.543 (inactive),1.98 (inactive),-1.27 (inactive),4.55,1.14 (inactive),1.06 (inactive),1.74
